For seven compounds, outcome and AC50 results are on record in PubChem BioAssay (EPA / NIEHS).

Where a structure was tested more than once in an assay, its records may differ in their call. Active and inactive are the calls of the source. Rule for the calls: active = hit-call score of the fitted dose curve at least 0.9, where 1 is the maximum; inactive = score below 0.9.

The nature of assay [1]: ATG_E_Box_CIS: Attagene CIS-FACTORIAL HepG2 Assay for human Enhancer Box (E-box) (AID 2282936). Conditions: HepG2 E-box cis-reporter transcription, actives raise or lower the signal. The essentials:
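Cells: HepG2 (human liver), transient MRTU transfection. Exposure 24 h. RNA → oligo(dT) RT → PCR → 6-FAM label → HpaI → CE. Activity fitted both directions relative to DMSO.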

The nature of assay [2]: ATG_M_61_CIS: Attagene CIS-FACTORIAL HepG2 Assay for M61 Transcription Factor (Internal Marker) (AID 2282937). Conditions: HepG2 Attagene CIS-FACTORIAL M61 internal marker reporter; actives raise or lower the signal. In a few lines:
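Human liver HepG2, transient MRTU transfection (cis promoter elements), 24 h compound. Total RNA → oligo(dT) RT → PCR → FAM label → HpaI → CE. Internal background marker; bidirectional fitting, DMSO = baseline.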

A short description of assay [3]: ATG_EGR_CIS: Attagene CIS-FACTORIAL HepG2 Assay for human Early Growth Response 1 (EGR1) (AID 2282938). Conditions: HepG2 Attagene CIS-FACTORIAL EGR reporter mRNA; actives raise or lower the signal. In a few lines:
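Transient transfection of human HepG2 with multiple cis-regulated reporter units, chemical exposure 24 h, total RNA isolated. Reverse transcription, PCR, fluorescent labelling and capillary electrophoresis quantify reporter transcripts; activity fitted bidirectionally against DMSO.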

A short description of assay [4]: ATG_M_19_CIS: Attagene CIS-FACTORIAL HepG2 Assay for M19 Transcription Factor (Internal Marker) (AID 2282939). Conditions: HepG2 Attagene CIS-FACTORIAL M19 internal marker reporter; actives raise or lower the signal. The essentials:
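Following a 24 h exposure, RNA from transfected HepG2 cells was reverse-transcribed, PCR-amplified with reporter-specific primers, end-labelled with 6-FAM and HpaI-digested before capillary separation. Values represent gain or loss versus DMSO.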

A short description of assay [5]: ATG_Ets_CIS: Attagene CIS-FACTORIAL HepG2 Assay for human Erythroblast Transformation Specific (ETS) (AID 2282941). Conditions: HepG2 ETS cis-reporter transcription, actives raise or lower the signal. In a few lines:
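HepG2 cells transfected with multiple cis-regulated reporter units measuring endogenous ETS-driven transcription, 24 h after dosing. Reporter mRNA quantified by RT-PCR with capillary electrophoresis; bidirectional fit relative to DMSO.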

Assay [6] concerns the target Hepatocyte nuclear factor 3-beta (Homo sapiens) (UniProt Q9Y261). In words: ATG_FoxA2_CIS: Attagene CIS-FACTORIAL HepG2 Assay for human Forkhead box A2 (FOXA2) (AID 2282942). Conditions: HepG2 cis-reporter transcription factor activity, 24 h; actives raise or lower the signal. In a few lines:
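Transient MRTU transfection of HepG2 liver cells; 24 h treatment; total RNA → oligo(dT) RT → PCR → FAM primer extension → HpaI cut → CE. Bidirectional fit vs DMSO.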

Assay [7] can be described thus: ATG_FoxO_CIS: Attagene CIS-FACTORIAL HepG2 Assay for human Forkhead box O (FoxO) (AID 2282943). Conditions: HepG2 Attagene cis-reporter, FoxO element, mRNA; actives raise or lower the signal. In a few lines:
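HepG2, transient MRTU transfection (cis element, endogenous TFs). Dose 24 h. TriZol RNA → oligo(dT) RT → PCR → 6-FAM primer extension → HpaI cut → CE. Gain/loss vs DMSO.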

Assay [8] is described as follows: ATG_GATA_CIS: Attagene CIS-FACTORIAL HepG2 Assay for human GATA Binding Protein (AID 2282944). Conditions: HepG2 GATA cis-element reporter, Attagene multiplex mRNA; actives raise or lower the signal. In a few lines: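 DMSO serves as negative control and baseline for bidirectional fitting of reporter mRNA changes. HepG2 cells bearing transiently transfected cis-promoter reporters were exposed 24 h; transcripts detected via RT-PCR and capillary electrophoresis.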

Assay [9] can be described thus: ATG_GLI_CIS: Attagene CIS-FACTORIAL HepG2 Assay for human Zinc Finger Protein GLI1 (AID 2282945). Conditions: HepG2, Attagene cis-factorial reporter mRNA, GLI element; actives raise or lower the signal. In a few lines: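 Bidirectional curve fits relative to DMSO, using reporter mRNA levels from RT-PCR plus capillary electrophoresis. Cells were HepG2 transiently carrying cis-regulated reporter constructs, harvested 24 h after dosing.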

Assay [10] has as its target Bile acid receptor (Homo sapiens) (UniProt Q96RI1). As to the kind of experiment: ATG_IR1_CIS: Attagene CIS-FACTORIAL HepG2 Assay for human Nuclear Receptor Subfamily 1 Group H Member 4 (NR1H4), IR1 submotif (AID 2282946). Conditions: IR1 reporter transcription, actives raise or lower the signal. In a few lines:
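Cells (human HepG2) carry transiently transfected cis-promoter reporter transcription units. Compounds are incubated 24 h, total RNA is reverse-transcribed and amplified, and labelled fragments are resolved by capillary electrophoresis. Curves use DMSO as baseline.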

Assay [11] in a line: ATG_GRE_CIS: Attagene CIS-FACTORIAL HepG2 Assay for human Glucocorticoid Response Elements (GRE) (AID 2282947). Conditions: HepG2 GRE cis-reporter, Attagene multiplex mRNA; actives raise or lower the signal. In a few lines: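 Transient MRTU transfection of human HepG2 liver cells; cis-regulated reporters report endogenous factors. 24 h dosing → RNA isolation → RT-PCR → 6-FAM primer extension → HpaI cut → CE fragment analysis. Bidirectional fit, DMSO negative control.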

Assay [12] can be described thus: ATG_ISRE_CIS: Attagene CIS-FACTORIAL HepG2 Assay for human Interferon Regulatory Factor 1 (IRF1) binding to an Interferon-Stimulated Response Element (ISRE) (AID 2282948). Conditions: HepG2 ISRE cis-reporter (Attagene), mRNA transcription readout; actives raise or lower the signal. In a few lines:
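Transiently transfected HepG2 cells carrying cis-element reporter units, dosed 24 hours. Reporter mRNA quantified by RT-PCR, fluorescent primer extension, HpaI digestion and capillary electrophoresis. Bidirectional fitting relative to DMSO.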

The nature of assay [13]: ATG_M_32_CIS: Attagene CIS-FACTORIAL HepG2 Assay for M32 Transcription Factor (Internal Marker) (AID 2282949).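 Note: background control marker of the multiplexed CIS panel rather than a real target.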 Conditions: HepG2 Attagene cis-factorial M32 reporter, mRNA; actives raise or lower the signal. The essentials: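 HepG2 cells transiently transfected with multiplexed cis-regulated reporter units, dosed 24 h. Reporter mRNA quantified by RT-PCR, 6-FAM labelling, HpaI digestion and capillary electrophoresis; bidirectional fit vs DMSO.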

The nature of assay [14]: ATG_M_06_CIS: Attagene CIS-FACTORIAL HepG2 Assay for M06 Transcription Factor (Internal Marker) (AID 2282950). Conditions: HepG2 Attagene CIS-FACTORIAL M06 internal marker reporter; actives raise or lower the signal. In a few lines:
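Fluorescence-labelled RT-PCR products from cis-promoter reporter units, cut with HpaI and resolved by capillary electrophoresis, give the signal. Cells are human HepG2, dosed for 24 h. Serves as background control, fitted relative to DMSO.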

The target of assay [15] is Hypoxia-inducible factor 1-alpha (Homo sapiens) (UniProt Q16665). As to the kind of experiment: ATG_HIF1a_CIS: Attagene CIS-FACTORIAL HepG2 Assay for human Hypoxia Inducible Factor 1 (HIF1A) (AID 2282951). Conditions: HepG2 Attagene cis-factorial HIF1a reporter transcription; actives raise or lower the signal. In a few lines: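 Transient MRTU transfection of human HepG2 liver cells, 24 h compound treatment, then total RNA isolation, oligo(dT) reverse transcription, PCR amplification, fluorescent labelling and capillary electrophoresis of reporter fragments. Gain or loss relative to DMSO.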

Assay [16] addresses Hepatocyte nuclear factor 6 (Homo sapiens) (UniProt Q9UBC0). In words: ATG_HNF6_CIS: Attagene CIS-FACTORIAL HepG2 Assay for human Hepatocyte Nuclear Factor 6 (HNF6) (AID 2282952). Conditions: HepG2 Attagene cis-factorial HNF6 reporter transcription; actives raise or lower the signal. The essentials: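 HepG2 cells transiently transfected with cis-element-driven multiplexed reporter units measuring endogenous transcription factor activity. After 24 h exposure, reporter mRNA quantified by RT-PCR, FAM-labelled fragments and capillary electrophoresis; bidirectional fitting versus DMSO.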

The nature of assay [17]: ATG_MRE_CIS: Attagene CIS-FACTORIAL HepG2 Assay for human Metal Responsive Element (MRE) (AID 2282954). Conditions: HepG2 MRE cis-reporter transcription, Attagene multiplex; actives raise or lower the signal. In a few lines: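 Transient MRTU transfection of HepG2 (FuGene 6); 24 h dosing; total RNA → oligo(dT) RT, PCR, 6-FAM primer extension, HpaI cut, CE. Bidirectional fit vs DMSO.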

Assay [18] concerns the target Paired box protein Pax-6 (Homo sapiens) (UniProt P26367). In words: ATG_Pax6_CIS: Attagene CIS-FACTORIAL HepG2 Assay for human Paired Box 6 (PAX6) (AID 2282956). Conditions: HepG2 CIS-FACTORIAL PAX6 reporter transcription, RNA readout; actives raise or lower the signal. In a few lines:
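HepG2 cells transiently transfected with cis-promoter-driven multiplexed reporter units sensing endogenous transcription factor activity; 24 h chemical exposure. Reporter mRNA quantified by RT-PCR, 6-FAM labelling, HpaI digestion and capillary electrophoresis; bidirectional fit versus DMSO baseline.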

Chain of Hypoxia-inducible factor 1-alpha (Homo sapiens) (Q16665 whole entry, looked up, the tested form may be a part): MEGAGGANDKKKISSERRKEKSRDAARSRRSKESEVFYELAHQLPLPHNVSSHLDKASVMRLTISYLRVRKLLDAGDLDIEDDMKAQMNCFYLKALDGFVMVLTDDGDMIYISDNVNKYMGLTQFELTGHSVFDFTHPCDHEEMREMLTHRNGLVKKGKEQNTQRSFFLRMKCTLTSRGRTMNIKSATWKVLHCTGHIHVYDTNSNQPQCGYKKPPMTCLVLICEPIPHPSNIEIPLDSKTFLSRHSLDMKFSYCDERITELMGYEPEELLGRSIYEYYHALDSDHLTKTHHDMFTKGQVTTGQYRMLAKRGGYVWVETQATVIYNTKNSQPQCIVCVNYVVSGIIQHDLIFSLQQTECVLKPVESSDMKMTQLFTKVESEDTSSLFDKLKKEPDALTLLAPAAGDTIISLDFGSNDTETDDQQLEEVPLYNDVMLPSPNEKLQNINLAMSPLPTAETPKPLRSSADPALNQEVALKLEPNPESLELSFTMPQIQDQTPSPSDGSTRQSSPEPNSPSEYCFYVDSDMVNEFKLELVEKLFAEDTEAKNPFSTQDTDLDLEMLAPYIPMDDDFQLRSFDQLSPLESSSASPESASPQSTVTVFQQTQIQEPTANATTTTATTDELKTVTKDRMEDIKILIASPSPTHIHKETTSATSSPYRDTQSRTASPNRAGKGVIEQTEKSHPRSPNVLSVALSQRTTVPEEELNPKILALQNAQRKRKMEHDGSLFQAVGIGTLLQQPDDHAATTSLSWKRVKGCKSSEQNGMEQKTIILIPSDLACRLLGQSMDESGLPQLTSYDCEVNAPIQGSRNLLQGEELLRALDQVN
Chain of Hepatocyte nuclear factor 6 (Homo sapiens) (Q9UBC0 whole entry, looked up, the tested form may be a part): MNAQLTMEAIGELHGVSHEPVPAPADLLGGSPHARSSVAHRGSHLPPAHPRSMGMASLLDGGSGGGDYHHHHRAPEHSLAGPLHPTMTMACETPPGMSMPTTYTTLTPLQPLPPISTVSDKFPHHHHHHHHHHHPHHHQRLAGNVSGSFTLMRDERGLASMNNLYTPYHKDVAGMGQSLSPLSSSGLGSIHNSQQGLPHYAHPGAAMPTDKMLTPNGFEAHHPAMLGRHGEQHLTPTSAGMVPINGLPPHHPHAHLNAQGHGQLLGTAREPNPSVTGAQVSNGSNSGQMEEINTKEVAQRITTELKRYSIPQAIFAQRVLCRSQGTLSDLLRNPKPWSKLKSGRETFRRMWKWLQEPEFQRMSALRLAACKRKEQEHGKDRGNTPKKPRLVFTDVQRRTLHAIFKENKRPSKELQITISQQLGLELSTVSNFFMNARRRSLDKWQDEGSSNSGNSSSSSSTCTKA
Chain of Hepatocyte nuclear factor 3-beta (Homo sapiens) (Q9Y261 whole entry, looked up): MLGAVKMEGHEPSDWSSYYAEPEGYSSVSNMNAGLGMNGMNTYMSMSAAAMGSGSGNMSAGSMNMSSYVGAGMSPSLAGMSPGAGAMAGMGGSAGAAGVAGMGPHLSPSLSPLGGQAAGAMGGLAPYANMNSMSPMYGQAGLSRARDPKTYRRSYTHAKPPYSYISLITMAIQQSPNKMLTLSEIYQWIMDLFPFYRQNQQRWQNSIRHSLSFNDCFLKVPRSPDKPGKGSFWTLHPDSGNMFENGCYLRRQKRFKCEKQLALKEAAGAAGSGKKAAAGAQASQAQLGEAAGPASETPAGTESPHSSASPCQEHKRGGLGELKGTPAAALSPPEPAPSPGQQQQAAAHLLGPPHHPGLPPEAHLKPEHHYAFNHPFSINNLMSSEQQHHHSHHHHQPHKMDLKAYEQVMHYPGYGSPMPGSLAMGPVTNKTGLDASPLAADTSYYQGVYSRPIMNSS
Chain of Paired box protein Pax-6 (Homo sapiens) (P26367 whole entry, looked up): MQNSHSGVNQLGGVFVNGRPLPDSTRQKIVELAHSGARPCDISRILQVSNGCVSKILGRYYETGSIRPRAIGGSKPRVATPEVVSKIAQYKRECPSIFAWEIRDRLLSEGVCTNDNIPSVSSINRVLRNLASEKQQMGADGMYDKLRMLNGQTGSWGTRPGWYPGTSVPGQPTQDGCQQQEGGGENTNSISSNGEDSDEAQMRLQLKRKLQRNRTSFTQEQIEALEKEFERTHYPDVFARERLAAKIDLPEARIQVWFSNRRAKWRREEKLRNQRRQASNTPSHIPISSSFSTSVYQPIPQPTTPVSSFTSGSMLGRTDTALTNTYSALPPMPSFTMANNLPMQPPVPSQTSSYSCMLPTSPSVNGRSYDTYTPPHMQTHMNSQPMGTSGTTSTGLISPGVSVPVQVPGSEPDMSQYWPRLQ
Chain of Bile acid receptor (Homo sapiens) (Q96RI1 whole entry, looked up, the tested form may be a part): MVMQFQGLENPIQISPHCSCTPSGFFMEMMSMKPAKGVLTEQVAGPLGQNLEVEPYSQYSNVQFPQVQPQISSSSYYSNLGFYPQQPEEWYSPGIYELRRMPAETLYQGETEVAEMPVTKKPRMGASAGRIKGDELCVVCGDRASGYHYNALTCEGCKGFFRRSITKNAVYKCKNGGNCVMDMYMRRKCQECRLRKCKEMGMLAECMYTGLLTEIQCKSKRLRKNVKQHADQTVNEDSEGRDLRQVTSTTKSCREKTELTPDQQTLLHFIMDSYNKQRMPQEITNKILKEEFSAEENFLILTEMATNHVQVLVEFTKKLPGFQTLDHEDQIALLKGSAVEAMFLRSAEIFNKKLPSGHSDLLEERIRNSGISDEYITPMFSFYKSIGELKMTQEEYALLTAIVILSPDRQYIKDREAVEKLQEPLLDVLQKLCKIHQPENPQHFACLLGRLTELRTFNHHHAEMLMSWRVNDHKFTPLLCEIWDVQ

With `CCOC(=O)C(C)Oc1ccc(Oc2nc3ccc(Cl)cc3o2)cc1` (stereo not drawn), the result in assay [1], in assay [2], in [3], in assay [4], in assay [5] and in assay [6] was inactive. In addition, the compound was called inactive in assay [7], in assay [8], in assay [9], in assay [10], in assay [11] and in [12]. Moreover, the compound was classed as inactive in assay [13], in [14], in [15], in assay [16], in assay [17] and in assay [18].

`CCC(O)=C1C(=O)CC(C(=O)O)CC1=O` (stereo not drawn): the outcome in assay [1], in [2], in assay [3], in assay [4], in assay [5] and in assay [6] was inactive. Besides, the compound was called inactive in [7], in assay [8], in assay [9], in assay [10], in assay [11] and in [12]. Also, the outcome in assay [13], in assay [14], in [15], in [16], in assay [17] and in [18] was inactive.

With `COC(=O)c1ccc(I)cc1S(=O)(=O)NC(=O)Nc1nc(C)nc(OC)n1`, the outcome in [1], in assay [2], in [3], in assay [4], in assay [5] and in [6] was inactive. Also, the call in assay [7], in [8], in [9], in assay [11], in assay [12] and in assay [13] was inactive. Also, the compound was classed as inactive in [14], in assay [15], in assay [16] and in [17].

Take `CCOC(=O)COc1cc(-n2ncc(C(F)(F)F)c(C)c2=O)c(F)cc1Cl`: the outcome in assay [1], in assay [2], in assay [3], in assay [4], in assay [5] and in [6] was inactive. For the same compound, the outcome in [7], in assay [8], in assay [9], in [11], in assay [12] and in assay [13] was inactive. In addition, the call in assay [14], in assay [15], in assay [16], in [17] and in assay [18] was inactive.

Take `CCCCCOC(=O)COc1cc(N2C(=O)C3=C(CCCC3)C2=O)c(F)cc1Cl`: the AC50 in assay [1] is 50 µM (active). Also, the outcome in [2], in assay [3], in assay [4], in [5], in assay [6] and in assay [7] was inactive. Moreover, the call in assay [8], in [9], in [11], in [12], in [13] and in assay [14] was inactive. Also, the result in assay [15], in [16] and in assay [17] was inactive.

`C#C[C@]1(O)CC[C@H]2[C@@H]3CCC4=CC(=O)CC[C@@H]4[C@H]3CC[C@@]21CC`: the result in assay [1], in [2], in assay [3], in [4], in assay [5] and in assay [6] was inactive. The outcome in [7], in assay [8], in assay [9], in [11], in assay [12] and in [13] was inactive. The compound was called inactive in assay [14], in assay [15], in assay [16] and in [17]. Also, the AC50 in [15] is 3.15 µM (active).

Consider `CCCCCCC(C)OC(=O)COc1nc(F)c(Cl)c(N)c1Cl` (stereo not drawn), for which the outcome in assay [1], in assay [2], in assay [3], in assay [4], in assay [5] and in [6] was inactive. Moreover, the compound was called inactive in [7], in assay [8], in [9], in assay [12], in [13] and in [14]. Moreover, the outcome in assay [15], in [16], in assay [17] and in assay [18] was inactive.

A word on the AC50: it is the midpoint of the concentration-response curve, whichever way the signal moves.
